Source: PubChem
JMJD2E inh: JMJD2E (human) inhibition | Potency, µM (top dose mostly 57.1 µM), for inactives: at the top dose activity change, negative = inhibition, hits mostly inhibitors | JMJD2E catalytic domain, FDH-coupled NADH fluorescence (FDH is formaldehyde dehydrogenase) | 230,000 compounds, 1.6% hits | B2RXH2; active = well fitted inhibition curve with a large enough effect, not every such curve was filed as active; inconclusive = small, poorly fitted or top-dose-only effect, or another doubt; inactive = no such curve, though single readings can be large or run the other way;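 also: potency is read from the fitted curve at half-maximal effect; 0% = wells with enzyme and -100% = buffer wells without enzyme; nearly all actives have a fitted effect of over 50% in size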
Target sequence (B2RXH2 1-337 limits assumed): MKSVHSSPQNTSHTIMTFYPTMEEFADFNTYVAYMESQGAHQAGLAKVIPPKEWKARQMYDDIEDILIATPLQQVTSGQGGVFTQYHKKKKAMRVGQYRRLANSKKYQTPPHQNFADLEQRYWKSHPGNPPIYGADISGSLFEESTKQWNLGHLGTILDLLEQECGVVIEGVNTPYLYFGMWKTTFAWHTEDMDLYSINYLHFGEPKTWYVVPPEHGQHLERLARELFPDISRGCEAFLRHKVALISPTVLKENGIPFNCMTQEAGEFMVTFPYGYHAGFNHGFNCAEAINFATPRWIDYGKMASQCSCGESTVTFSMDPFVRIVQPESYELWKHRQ
Tau ThT inhib: blocks human tau fibril formation measured by thioflavin T; P10636; recombinant tau K18 P301L, heparin-induced fibrillization, ThT fluorescence; Potency, µM (series often up to 57.4 µM), for the others: top-dose activity, negative = inhibition, actives largely listed as inhibitors; 270,000 compounds, 2.1% hits; also: potency is read from the fitted curve at half-maximal effect; nearly all actives have a fitted effect of over 55% in size
Target sequence (P10636 561-689 P618L limits assumed): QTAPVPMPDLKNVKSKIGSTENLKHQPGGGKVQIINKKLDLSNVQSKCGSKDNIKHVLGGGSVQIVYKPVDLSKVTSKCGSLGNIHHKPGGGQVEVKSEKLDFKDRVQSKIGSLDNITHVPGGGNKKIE
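Tau K18 P301L fragment (15 uM unlabeled plus 0.24 uM Alexa 594-labeled) in 100 mM sodium acetate pH 7 with compound, fibrillization induced by 20 uM heparin for 6 hr at 37 C. Thioflavin T (30 uM) added, fluorescence read after 1 hr (ex 450, em 510 nm).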
Tau fibril FP: tau fibrillization inhibition (FP); K18 P301L tau heparin fibrillization, Alexa594 FP, 6 h; 280,000 compounds, 0.39% hits; Potency, µM (doses to about 57.7 µM), for inactives: at the top dose activity, negative = inhibition, actives largely listed as inhibitors; P10636; also: potency is read from the fitted curve at half-maximal effect; nearly all actives have a fitted effect of over 55% in size
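Quantitative HTS format: compounds meet 15 uM recombinant K18 P301L tau and Alexa 594-tau tracer in 100 mM sodium acetate pH 7; 20 uM heparin triggers fibrillization at 37 C over 6 hr; FP gives the signal.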
PNC assembly inh: inhibitors of perinucleolar compartment assembly; 140,000 compounds, 3.1% hits; activity change (PNC), negative = inhibition, % at 10 µM; PC3M PTB-GFP, PNC prevalence imaging, 16 h; hits give low values; AID 2417;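 active = readout at or below -70, meaning at least 70% loss of cells showing the perinucleolar compartment, a nuclear body marking cancer cells; inconclusive = readout between -30 and a set limit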;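 also: plate controls were DMSO wells for no effect and camptothecin positive control wells for full effect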
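Compounds are pinned in duplicate onto adhered PC3M cells stably expressing GFP-tagged PTB and incubated 16 h at 37 C. Cells are then fixed, nuclei stained with Hoechst, and PNC-positive cells counted.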
NPSR antag: antagonists of human neuropeptide S receptor cAMP signaling; Q6W5P4; CHO-NPSR cells, cAMP TR-FRET, antagonist mode; Potency, µM (highest dose often 38.3 µM), for the others: at the top dose activity change, negative = inhibition, usual class: inhibitors; 220,000 compounds, 1% hits; AID 1461; also: potency is read from the fitted curve at half-maximal effect; nearly all actives have a fitted effect of over 50% in size
Tau fluor counter: counter-screen for tau fibril formation inhibitors. tau K18 P301L Alexa594 fluorescence, heparin fibrillization. Potency, µM (doses to about 57.7 µM), for the others: top-dose activity change, negative = decrease. 280,000 compounds, 0.93% hits; also: potency is read from the fitted curve at half-maximal effect; nearly all actives have a fitted effect of over 55% in size
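Human tau K18 P301L (15 uM unlabeled, 0.24 uM Alexa 594-labeled) in 100 mM sodium acetate pH 7 with 20 uM heparin, 6 hr at 37 C. ThT 30 uM added, 1 hr ambient; Alexa 594 FP and total fluorescence read at 555/632 nm.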
* hit, by the source's call; ? = inconclusive; nt = no result given; ! = not confirmed by another sample; [ ] = remark or other dose. Shown are actives, neighbours in structure and some others; about 5.1% of the full set was active somewhere. Unless noted, calls follow the shape of the dose curve; as a rule, active = well fitted curve in the direction sought with a large enough effect; inconclusive = small, poorly fitted or top-dose-only effect, or another doubt; inactive = no such curve, though single readings can be large; an effect the other way counts as inactive or inconclusive. Unless noted, % is scaled to controls: 0 for no effect and ±100 for the full control effect.

SMILES	JMJD2E inh	Tau ThT inhib	Tau fibril FP	PNC assembly inh	NPSR antag	Tau fluor counter
CCOC(=O)Cc1[nH]nc2c1C(c1ccoc1)C(C#N)=C(N)O2 (stereo unspecified)	-21%	?	-22%	?	-4%[46.1 µM]	-12%
NCCc1c[nH]c2ccc(OCc3ccccc3)cc12	?	-19%	8%	nt	12%	13µM*[quencher]
COc1cc2c(cc1O)C[C@H]1NCCc3cc4c(c-2c31)OCO4	?	14µM*	-4%	13	-3%	?
COc1ccc(N2C(=O)NC(=O)/C(=C\c3ccc([N+](=O)[O-])s3)C2=O)cc1	25µM*	14µM*	?	nt	-36%	?
CN1CCc2nc(SCc3ccccc3Br)c(C#N)cc2C1	?	?	-11%	nt	-39%	?
CC(=O)C(Sc1ncnc2c1nnn2-c1ccc(F)cc1)C(=O)N(C)C (stereo unspecified)	-20%	14µM*	?	-12	-11%[46.1 µM]	-15%
CCOC(=O)c1sc(N=Nc2c(O)[nH]c(=O)[nH]c2=O)c(C(=O)OCC)c1C	0%	3%	7%	-18	2%	3%
O=C1NC(=S)NC(=O)C1=Cc1cccn1-c1ccc(O)cc1	-5%	25µM*	-7%	nt	?	?
Oc1ccccc1/C=N/NP(=S)(c1ccccc1)c1ccccc1	-6%	-2%	?	nt	?	?
CCOC(=O)C(C)Oc1cc(C)cc2oc(=O)c3c(c12)CCCC3 (stereo unspecified)	13µM*	?	-9%	-13	?	12%
Cc1cc(C)c(Cn2c3ccccc3c3cnn(CC(=O)NCc4ccc(Cl)cc4)c(=O)c32)c(C)c1	nt	-4%	?	nt	nt	-6%
COCCCOc1ccnc(CS(=O)c2nc3ccccc3[nH]2)c1C (stereo unspecified)	nt	10µM*	?	nt	nt	-25%
O=C(N/N=C/c1c(O)n(CCc2ccccc2)c(=O)[nH]c1=O)c1ccccc1O	28µM*	nt	9%[0.0958 µM]	nt	-8%	12%[0.0958 µM]
c1ccc([Se]c2c(-c3ccccc3)[se]c3ccccc23)cc1	nt	-3%[81.4 µM]	-9%[81.3 µM]	nt	nt	-7%[81.3 µM]
COc1c(CC=C(C)C)c2c(c3oc(=O)c(-c4ccc(O)cc4)c(O)c13)C=CC(C)(C)O2	?	-25%	4%	nt	nt	-25%
O=C(Nc1ccc(Br)cc1)c1ccc(Cl)c(S(=O)(=O)N2CCCCCC2)c1	nt	9%	?	nt	nt	?
O=C1NC(=O)[C@]2(Cc3ccccc3N3CCN(c4ccccc4)CC32)C(=O)N1Cc1ccccc1 (stereo partly specified)	-11%	32µM*	?	-17	-25%[46.1 µM]	-20%
CN(C)C1C(=O)C(C(N)=O)=C(O)[C@@]2(O)C(=O)C3=C(O)c4c(O)cccc4[C@](C)(O)C3C(O)C12 (stereo partly specified)	8.9µM*	?	?	nt	nt	?
COCCCn1c(N)c(C(=O)NCCC(C)C)c2nc3ccccc3nc21	?	?	0%	61	10µM*	?
N/C(=N\N=C\c1ccc(O)cc1O)N[N+](=O)[O-]	25µM*	?	2%	-23	-15%[46.1 µM]	-14%
CC1=NCCc2c1[nH]c1cc(O)ccc21	?	?	-2%	nt	nt	18µM*![quencher]
CCOc1ccc2nc(N3CCC(C(=O)N4CCC5(CC4)OCCO5)CC3)sc2c1	3%	?	5%	-103*	-14%[46.1 µM]	-24%
CCCN1CCCC(c2cccc(O)c2)C1 (stereo unspecified)	5%	-8%	3%	nt	3%[46.1 µM]	-8%
CCn1nc(-c2cccs2)nc2c(=O)n(C)c(=O)nc1-2	?	18µM*	?	?	2.5µM*	-22%
O=c1[nH]cc(F)c(=O)[nH]1	-30%	?	-7%	-115*	-11%	-10%
COc1cccc(-n2c(/C=C/c3ccc(O)c(O)c3)nc3ccccc3c2=O)c1	32µM*	?	10%	nt	-6%	?
